Laboratory results as given in paper PMC7862700, “An all-to-all approach to the identification of sequence-specific readers for epigenetic DNA modifications on cytosine”.

Assays:
Assay in all cases: DAPPL (digital affinity profiling via proximity ligation, sequencing); 10 mM Tris-HCl pH 7.5, 50 mM NaCl, 1 mM DTT, 4% glycerol, room temperature, 30 min; GST-TFs on glutathione beads, 16-mer random dsDNA library, 0.1% formaldehyde crosslink after washing; high values mean tight binding
Details in all cases: protein: recombinant; tags: N-terminal GST; dsDNA, one strand shown
[1] = biological target: T1, FLI1 (Homo sapiens, UniProt Q01543 1-452)
T1 sequence: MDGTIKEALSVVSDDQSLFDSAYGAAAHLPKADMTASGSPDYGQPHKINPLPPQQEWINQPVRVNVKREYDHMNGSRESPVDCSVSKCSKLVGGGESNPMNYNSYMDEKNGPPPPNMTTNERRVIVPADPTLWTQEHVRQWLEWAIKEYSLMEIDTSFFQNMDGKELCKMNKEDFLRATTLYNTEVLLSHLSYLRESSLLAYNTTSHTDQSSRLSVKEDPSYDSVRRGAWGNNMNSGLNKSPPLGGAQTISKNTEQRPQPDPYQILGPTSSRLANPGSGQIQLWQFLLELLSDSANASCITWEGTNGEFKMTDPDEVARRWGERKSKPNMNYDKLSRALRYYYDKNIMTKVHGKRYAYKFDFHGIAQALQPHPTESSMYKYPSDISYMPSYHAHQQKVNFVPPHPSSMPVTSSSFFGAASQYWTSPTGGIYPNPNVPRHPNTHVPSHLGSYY
Summary of the method: (§1)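 Sequencing on an Illumina NextSeq500 followed washing, crosslinking with 0.1% formaldehyde, proximity ligation (BsaI/T4 ligase, 1 h, 37 °C) and PCR amplification of pools that had been incubated for 30 min at room temperature with 200 nmole of a random double-stranded 16-mer DNA library in Tris/NaCl/DTT/glycerol buffer. Each pool held DNA-barcoded human transcription factors, expressed in yeast as GST fusions and captured on glutathione beads, plus a tag-only sample. Binding signal is a hexamer's read frequency for a factor divided by its frequency in the tag-only sample.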

[2] = biological target: T2, ELK1 (Homo sapiens, UniProt P19419 1-428)
T2 sequence: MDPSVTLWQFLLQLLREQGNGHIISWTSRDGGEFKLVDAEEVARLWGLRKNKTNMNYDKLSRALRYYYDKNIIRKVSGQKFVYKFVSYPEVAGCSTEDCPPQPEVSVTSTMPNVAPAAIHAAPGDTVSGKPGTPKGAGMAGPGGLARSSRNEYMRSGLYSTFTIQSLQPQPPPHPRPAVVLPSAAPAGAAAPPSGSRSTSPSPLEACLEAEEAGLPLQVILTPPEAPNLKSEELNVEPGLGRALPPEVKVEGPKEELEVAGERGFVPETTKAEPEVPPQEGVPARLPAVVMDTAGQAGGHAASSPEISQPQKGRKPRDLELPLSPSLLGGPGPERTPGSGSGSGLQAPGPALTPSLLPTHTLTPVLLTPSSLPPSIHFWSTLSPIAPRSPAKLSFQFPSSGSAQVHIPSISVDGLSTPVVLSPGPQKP
Summary of the method: as §1

[3] = biological target: T3, GABPA (Homo sapiens, UniProt Q06546 1-454)
T3 sequence: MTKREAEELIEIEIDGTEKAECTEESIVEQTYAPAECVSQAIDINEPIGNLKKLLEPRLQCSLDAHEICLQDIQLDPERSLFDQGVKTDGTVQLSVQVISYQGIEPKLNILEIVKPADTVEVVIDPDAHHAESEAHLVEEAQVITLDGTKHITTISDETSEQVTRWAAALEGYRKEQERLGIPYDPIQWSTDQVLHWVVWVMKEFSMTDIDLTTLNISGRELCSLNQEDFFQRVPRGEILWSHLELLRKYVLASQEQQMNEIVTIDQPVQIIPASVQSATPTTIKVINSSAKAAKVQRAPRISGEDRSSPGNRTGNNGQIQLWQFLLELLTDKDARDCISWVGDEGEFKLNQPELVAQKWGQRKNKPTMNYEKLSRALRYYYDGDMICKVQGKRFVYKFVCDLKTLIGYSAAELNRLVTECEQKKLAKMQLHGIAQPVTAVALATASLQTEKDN
Summary of the method: as §1

[4] = biological target: T4, ERG (Homo sapiens, UniProt P11308 1-479)
T4 sequence: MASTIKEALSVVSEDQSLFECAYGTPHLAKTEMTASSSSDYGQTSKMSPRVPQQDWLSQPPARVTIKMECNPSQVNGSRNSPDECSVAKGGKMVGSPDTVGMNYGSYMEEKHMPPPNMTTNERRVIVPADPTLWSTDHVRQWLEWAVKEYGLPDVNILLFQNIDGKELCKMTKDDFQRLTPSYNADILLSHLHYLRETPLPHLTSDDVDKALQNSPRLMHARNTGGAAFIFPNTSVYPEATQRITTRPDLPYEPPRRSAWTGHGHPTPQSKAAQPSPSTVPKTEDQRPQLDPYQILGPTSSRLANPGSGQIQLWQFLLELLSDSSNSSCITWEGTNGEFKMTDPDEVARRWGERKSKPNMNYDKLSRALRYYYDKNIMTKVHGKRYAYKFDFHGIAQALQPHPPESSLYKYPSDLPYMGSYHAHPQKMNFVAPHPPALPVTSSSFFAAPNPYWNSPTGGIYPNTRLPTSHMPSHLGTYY
Summary of the method: as §1

[5] = biological target: ELF1 (Homo sapiens, UniProt P32519 1-619)
Chain of ELF1 (P32519 whole entry): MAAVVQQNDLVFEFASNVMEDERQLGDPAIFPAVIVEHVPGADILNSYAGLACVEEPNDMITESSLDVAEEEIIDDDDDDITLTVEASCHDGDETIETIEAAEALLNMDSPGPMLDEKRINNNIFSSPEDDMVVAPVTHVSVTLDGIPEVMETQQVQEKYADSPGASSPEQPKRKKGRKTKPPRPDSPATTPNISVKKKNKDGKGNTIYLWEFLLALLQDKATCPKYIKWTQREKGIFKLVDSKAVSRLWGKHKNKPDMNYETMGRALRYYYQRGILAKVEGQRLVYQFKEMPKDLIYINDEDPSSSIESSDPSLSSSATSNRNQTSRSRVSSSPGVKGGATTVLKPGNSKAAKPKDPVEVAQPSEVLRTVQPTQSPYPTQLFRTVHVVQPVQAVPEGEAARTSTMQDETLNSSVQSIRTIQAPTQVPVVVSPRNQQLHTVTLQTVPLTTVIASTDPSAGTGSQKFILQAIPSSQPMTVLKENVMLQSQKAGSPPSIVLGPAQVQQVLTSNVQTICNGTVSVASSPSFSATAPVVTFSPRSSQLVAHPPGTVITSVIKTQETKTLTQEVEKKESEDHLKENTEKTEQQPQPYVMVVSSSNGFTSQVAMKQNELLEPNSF
Summary of the method: as §1

[6] = biological target: T5, EHF (Homo sapiens, UniProt Q9NZC4 1-300)
T5 sequence: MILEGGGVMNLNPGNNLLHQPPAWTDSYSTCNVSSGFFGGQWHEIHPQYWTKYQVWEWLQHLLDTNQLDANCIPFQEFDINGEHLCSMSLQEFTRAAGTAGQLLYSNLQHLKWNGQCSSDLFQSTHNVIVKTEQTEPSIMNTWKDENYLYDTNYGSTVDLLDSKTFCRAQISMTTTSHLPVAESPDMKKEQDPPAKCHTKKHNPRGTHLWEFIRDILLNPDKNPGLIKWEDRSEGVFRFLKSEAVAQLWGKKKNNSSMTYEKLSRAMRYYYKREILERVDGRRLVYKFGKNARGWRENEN
Summary of the method: as §1

[7] = biological target: SPI1 (Homo sapiens, UniProt P17947 1-270)
Summary of the method: as §1

[8] = biological target: SPIB (Homo sapiens, UniProt Q01892 1-262)
Chain of SPIB (Q01892 whole entry): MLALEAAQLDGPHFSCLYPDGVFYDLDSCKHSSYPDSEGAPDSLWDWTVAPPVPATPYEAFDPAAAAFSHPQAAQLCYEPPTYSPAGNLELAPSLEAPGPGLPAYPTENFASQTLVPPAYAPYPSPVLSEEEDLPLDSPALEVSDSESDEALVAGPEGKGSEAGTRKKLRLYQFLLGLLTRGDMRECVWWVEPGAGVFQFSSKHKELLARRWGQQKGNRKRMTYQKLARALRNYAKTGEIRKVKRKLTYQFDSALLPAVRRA
Summary of the method: as §1

[9] = biological target: T6, ELK3 (Homo sapiens, UniProt P41970 1-407)
T6 sequence: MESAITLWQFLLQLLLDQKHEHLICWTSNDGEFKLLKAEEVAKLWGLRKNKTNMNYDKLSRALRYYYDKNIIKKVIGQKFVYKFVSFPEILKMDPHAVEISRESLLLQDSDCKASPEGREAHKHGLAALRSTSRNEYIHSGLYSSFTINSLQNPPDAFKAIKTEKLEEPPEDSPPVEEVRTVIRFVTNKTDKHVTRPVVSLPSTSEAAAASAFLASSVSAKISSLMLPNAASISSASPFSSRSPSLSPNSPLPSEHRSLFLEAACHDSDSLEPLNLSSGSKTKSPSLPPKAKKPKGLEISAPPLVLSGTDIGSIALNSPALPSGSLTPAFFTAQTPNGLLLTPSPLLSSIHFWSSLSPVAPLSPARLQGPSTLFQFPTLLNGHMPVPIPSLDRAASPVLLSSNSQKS
Summary of the method: as §1

| Sequence | binding signal [1] | binding signal [2] | binding signal [3] | binding signal [4] | binding signal [5] | binding signal [6] | binding signal [7] | binding signal [8] | binding signal [9] |
| --- | --- | --- | --- | --- | --- | --- | --- | --- | --- |
| GAATTT | 1.21 fold enrichment (6-mer frequency, TF over GST control) | 1.11 fold enrichment (6-mer frequency, TF over GST control) | 1.21 fold enrichment (6-mer frequency, TF over GST control) | 1.24 fold enrichment (6-mer frequency, TF over GST control) | 1.17 fold enrichment (6-mer frequency, TF over GST control) | 1.13 fold enrichment (6-mer frequency, TF over GST control) | 1.24 fold enrichment (6-mer frequency, TF over GST control) | 1.28 fold enrichment (6-mer frequency, TF over GST control) | 1.19 fold enrichment (6-mer frequency, TF over GST control) |
| TTACCA | 1.12 fold enrichment (6-mer frequency, TF over GST control) | 1.06 fold enrichment (6-mer frequency, TF over GST control) | 1.04 fold enrichment (6-mer frequency, TF over GST control) | 1.11 fold enrichment (6-mer frequency, TF over GST control) | 1.13 fold enrichment (6-mer frequency, TF over GST control) | 1.03 fold enrichment (6-mer frequency, TF over GST control) | 1.11 fold enrichment (6-mer frequency, TF over GST control) | 1.12 fold enrichment (6-mer frequency, TF over GST control) | 1.14 fold enrichment (6-mer frequency, TF over GST control) |
| TTCAAA | 1.23 fold enrichment (6-mer frequency, TF over GST control) | 1.23 fold enrichment (6-mer frequency, TF over GST control) | 1.4 fold enrichment (6-mer frequency, TF over GST control) | 1.2 fold enrichment (6-mer frequency, TF over GST control) | 1.34 fold enrichment (6-mer frequency, TF over GST control) | 1.24 fold enrichment (6-mer frequency, TF over GST control) | 1.26 fold enrichment (6-mer frequency, TF over GST control) | 1.3 fold enrichment (6-mer frequency, TF over GST control) | 1.36 fold enrichment (6-mer frequency, TF over GST control) |
| TTCTGC | 1.54 fold enrichment (6-mer frequency, TF over GST control) | 1.49 fold enrichment (6-mer frequency, TF over GST control) | 1.4 fold enrichment (6-mer frequency, TF over GST control) | 1.32 fold enrichment (6-mer frequency, TF over GST control) | 1.52 fold enrichment (6-mer frequency, TF over GST control) | 1.46 fold enrichment (6-mer frequency, TF over GST control) | 1.5 fold enrichment (6-mer frequency, TF over GST control) | 1.34 fold enrichment (6-mer frequency, TF over GST control) | 1.39 fold enrichment (6-mer frequency, TF over GST control) |
| GTAAAA | 1.05 fold enrichment (6-mer frequency, TF over GST control) | 1 fold enrichment (6-mer frequency, TF over GST control) | 1.18 fold enrichment (6-mer frequency, TF over GST control) | 1.14 fold enrichment (6-mer frequency, TF over GST control) | 1.13 fold enrichment (6-mer frequency, TF over GST control) | 1.16 fold enrichment (6-mer frequency, TF over GST control) | 1.3 fold enrichment (6-mer frequency, TF over GST control) | 1.1 fold enrichment (6-mer frequency, TF over GST control) | 1.11 fold enrichment (6-mer frequency, TF over GST control) |
| GCTCCC | 1.37 fold enrichment (6-mer frequency, TF over GST control) | 1.28 fold enrichment (6-mer frequency, TF over GST control) | 1.34 fold enrichment (6-mer frequency, TF over GST control) | 1.33 fold enrichment (6-mer frequency, TF over GST control) | 1.37 fold enrichment (6-mer frequency, TF over GST control) | 1.33 fold enrichment (6-mer frequency, TF over GST control) | 1.26 fold enrichment (6-mer frequency, TF over GST control) | 1.28 fold enrichment (6-mer frequency, TF over GST control) | 1.18 fold enrichment (6-mer frequency, TF over GST control) |
| CTCTCG | 1.42 fold enrichment (6-mer frequency, TF over GST control) | 1.34 fold enrichment (6-mer frequency, TF over GST control) | 1.37 fold enrichment (6-mer frequency, TF over GST control) | 1.44 fold enrichment (6-mer frequency, TF over GST control) | 1.49 fold enrichment (6-mer frequency, TF over GST control) | 1.31 fold enrichment (6-mer frequency, TF over GST control) | 1.45 fold enrichment (6-mer frequency, TF over GST control) | 1.37 fold enrichment (6-mer frequency, TF over GST control) | 1.47 fold enrichment (6-mer frequency, TF over GST control) |
| ATTTAA | 1.24 fold enrichment (6-mer frequency, TF over GST control) | 1.12 fold enrichment (6-mer frequency, TF over GST control) | 1.14 fold enrichment (6-mer frequency, TF over GST control) | 1.14 fold enrichment (6-mer frequency, TF over GST control) | 1.22 fold enrichment (6-mer frequency, TF over GST control) | 1.2 fold enrichment (6-mer frequency, TF over GST control) | 1.16 fold enrichment (6-mer frequency, TF over GST control) | 1.15 fold enrichment (6-mer frequency, TF over GST control) | 1.28 fold enrichment (6-mer frequency, TF over GST control) |
